Measured values reported in PubChem BioAssay (EPA / NIEHS).
The source made the active and inactive calls. How the source made its calls: active means hit-call score of the fitted dose curve at least 0.9, where 1 is the maximum; inactive means score below 0.9.

Columns and labels:
[1] = ATG_CRE_CIS: Attagene CIS-FACTORIAL HepG2 Assay for human cAMP Responsive Element (CRE) binding protein 3 (AID 2282926); conditions: HepG2 CRE cis-reporter, Attagene multiplexed mRNA; actives raise or lower the signal
How it was run: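 HepG2 cells transiently transfected with a multiplexed reporter library (CRE-driven unit among them) were dosed for 24 h. Reporter mRNA was quantified by RT-PCR, fluorescent labelling, HpaI digestion and capillary electrophoresis, with bidirectional fitting against DMSO baseline.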

[2] = target: CCAAT/enhancer-binding protein beta (Homo sapiens) (UniProt P17676); assay: ATG_C_EBP_CIS: Attagene CIS-FACTORIAL HepG2 Assay for human CCAAT/Enhancer Binding Protein (C/EBP) beta (AID 2282927); conditions: HepG2 Attagene cis-factorial transcription factor reporter; actives raise or lower the signal
How it was run: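 HepG2 transiently transfected with multiplexed reporter units under cis-regulatory promoters reporting endogenous C/EBPb activity. After 24 h exposure, reporter mRNA assayed by RT-PCR, fluorescent labelling, HpaI digestion and capillary electrophoresis; bidirectional fitting versus DMSO.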

[3] = ATG_CMV_CIS: Attagene CIS-FACTORIAL HepG2 Assay for human CMV (Internal Marker) (AID 2282928); conditions: HepG2 CMV promoter reporter, transcription factor profiling; actives raise or lower the signal;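 further: endpoint acts as a background internal control marker rather than a target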
How it was run: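 HepG2 cells transiently transfected with multiple cis-regulated reporter units; 24 h compound exposure. Reporter mRNA quantified by RT-PCR, 6-FAM primer-extension labeling, HpaI digestion and capillary electrophoresis; bidirectional fitting against DMSO baseline.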

[4] = ATG_DR4_LXR_CIS: Attagene CIS-FACTORIAL HepG2 Assay for human Liver X Receptor (LXR), DR4 submotif (AID 2282929); conditions: HepG2 Attagene DR4 cis-reporter, mRNA transcription; actives raise or lower the signal
How it was run: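 Total RNA from 24 h-treated, MRTU-transfected HepG2 cells underwent reverse transcription, PCR, fluorescent primer extension and restriction digestion before capillary electrophoresis. Both increases and decreases in reporter signal were fitted against DMSO.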

[5] = ATG_AP_1_CIS: Attagene CIS-FACTORIAL HepG2 Assay for human Activator Protein 1 (AP-1) (AID 2282931); conditions: HepG2 Attagene cis-factorial AP-1 reporter mRNA; actives raise or lower the signal
How it was run: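 HepG2, transient cis-reporter transfection; 24 h; readout RT-PCR/CE fluorescence; DMSO baseline, gain and loss fitted.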

[6] = ATG_AP_2_CIS: Attagene CIS-FACTORIAL HepG2 Assay for human Activator Protein 2 (AP-2) (AID 2282932); conditions: HepG2 AP-2 cis-reporter, Attagene transcription factor profiling; actives raise or lower the signal
How it was run: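 HepG2 cells transiently transfected with cis-element reporter units and exposed for 24 h. Reporter mRNA measured by RT-PCR, FAM labelling, HpaI digestion and capillary electrophoresis. Changes in either direction fitted relative to DMSO.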

[7] = ATG_BRE_CIS: Attagene CIS-FACTORIAL HepG2 Assay for human Bone Morphogenetic Protein (BMP) Response Element (BRE) (AID 2282933); conditions: HepG2 BMP response element reporter, Attagene transcription factor profiling; actives raise or lower the signal
How it was run: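 Fluorescence-labelled reporter cDNA fragments, separated by capillary electrophoresis, gave the signal for this component of a 52-readout multiplex. HepG2 cells were transfected, exposed to chemicals for 24 h, and compared with DMSO using bidirectional fitting.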

[8] = target: Retinoic acid receptor alpha (Homo sapiens) (UniProt P10276); assay: ATG_DR5_RAR_CIS: Attagene CIS-FACTORIAL HepG2 Assay for human Retinoic Acid Receptor Alpha (RARE), DR5 submotif (AID 2282934); conditions: HepG2 Attagene cis-factorial RARE DR5 reporter, mRNA; actives raise or lower the signal;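 on AC50: reporter responds to endogenous RAR alpha beta and gamma in HepG2 not RARA alone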
How it was run: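 HepG2 cells transiently transfected with multiplexed reporter units; DR5 cis-element drives reporter through endogenous transcription factors. After 24 h dosing, reporter mRNA quantified by RT-PCR, fluorescent labeling, HpaI digestion and capillary electrophoresis; bidirectional fitting versus DMSO.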

[9] = target: Transcription factor E2F1 (Homo sapiens) (UniProt Q01094); assay: ATG_E2F_CIS: Attagene CIS-FACTORIAL HepG2 Assay for human E2F Transcription Factor 1 (AID 2282935); conditions: HepG2 Attagene cis-reporter, E2F reporter RNA transcripts; actives raise or lower the signal
How it was run: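 Endogenous E2F1 activity read through cis-promoter reporter units transfected into HepG2. After 24 h compound treatment, reporter mRNA measured by RT-PCR, HpaI digestion and capillary electrophoresis. Bidirectional fit versus DMSO.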

[10] = target: Aryl hydrocarbon receptor (Homo sapiens) (UniProt P35869); assay: ATG_Ahr_CIS: Attagene CIS-FACTORIAL HepG2 Assay for human Aryl Hydrocarbon Receptor (Ahr) (AID 2282930); conditions: HepG2 AhR cis-factorial reporter transcription; actives raise or lower the signal
How it was run: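 HepG2 cells transiently transfected with cis-element-driven multiplexed reporter units; endogenous AhR activity read as reporter mRNA 24 h after dosing, via RT-PCR, 6-FAM labelling, HpaI digestion and capillary electrophoresis. Bidirectional fit relative to DMSO.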

Sequence of CCAAT/enhancer-binding protein beta (Homo sapiens) (P17676 whole entry, looked up): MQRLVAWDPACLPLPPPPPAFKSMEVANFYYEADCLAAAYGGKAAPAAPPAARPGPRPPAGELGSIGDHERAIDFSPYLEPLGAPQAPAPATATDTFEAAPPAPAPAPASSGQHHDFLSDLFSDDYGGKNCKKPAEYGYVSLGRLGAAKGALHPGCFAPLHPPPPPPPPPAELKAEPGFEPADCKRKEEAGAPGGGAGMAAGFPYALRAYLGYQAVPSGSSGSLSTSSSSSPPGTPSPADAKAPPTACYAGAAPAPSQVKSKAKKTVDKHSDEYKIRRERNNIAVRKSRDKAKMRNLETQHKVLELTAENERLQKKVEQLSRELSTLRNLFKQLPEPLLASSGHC
Sequence of Transcription factor E2F1 (Homo sapiens) (Q01094 whole entry, looked up): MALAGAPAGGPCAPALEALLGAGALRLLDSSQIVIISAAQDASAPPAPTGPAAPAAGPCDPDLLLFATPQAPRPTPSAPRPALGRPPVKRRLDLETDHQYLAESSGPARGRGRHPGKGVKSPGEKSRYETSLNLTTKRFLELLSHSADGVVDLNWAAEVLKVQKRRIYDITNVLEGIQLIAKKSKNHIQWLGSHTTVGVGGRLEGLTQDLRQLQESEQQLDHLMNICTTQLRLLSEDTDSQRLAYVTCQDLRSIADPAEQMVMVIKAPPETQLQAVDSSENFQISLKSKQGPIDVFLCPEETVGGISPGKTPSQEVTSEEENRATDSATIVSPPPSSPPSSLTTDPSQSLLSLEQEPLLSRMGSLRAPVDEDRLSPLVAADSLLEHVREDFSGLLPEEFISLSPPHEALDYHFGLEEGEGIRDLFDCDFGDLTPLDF
Sequence of Aryl hydrocarbon receptor (Homo sapiens) (P35869 whole entry, looked up): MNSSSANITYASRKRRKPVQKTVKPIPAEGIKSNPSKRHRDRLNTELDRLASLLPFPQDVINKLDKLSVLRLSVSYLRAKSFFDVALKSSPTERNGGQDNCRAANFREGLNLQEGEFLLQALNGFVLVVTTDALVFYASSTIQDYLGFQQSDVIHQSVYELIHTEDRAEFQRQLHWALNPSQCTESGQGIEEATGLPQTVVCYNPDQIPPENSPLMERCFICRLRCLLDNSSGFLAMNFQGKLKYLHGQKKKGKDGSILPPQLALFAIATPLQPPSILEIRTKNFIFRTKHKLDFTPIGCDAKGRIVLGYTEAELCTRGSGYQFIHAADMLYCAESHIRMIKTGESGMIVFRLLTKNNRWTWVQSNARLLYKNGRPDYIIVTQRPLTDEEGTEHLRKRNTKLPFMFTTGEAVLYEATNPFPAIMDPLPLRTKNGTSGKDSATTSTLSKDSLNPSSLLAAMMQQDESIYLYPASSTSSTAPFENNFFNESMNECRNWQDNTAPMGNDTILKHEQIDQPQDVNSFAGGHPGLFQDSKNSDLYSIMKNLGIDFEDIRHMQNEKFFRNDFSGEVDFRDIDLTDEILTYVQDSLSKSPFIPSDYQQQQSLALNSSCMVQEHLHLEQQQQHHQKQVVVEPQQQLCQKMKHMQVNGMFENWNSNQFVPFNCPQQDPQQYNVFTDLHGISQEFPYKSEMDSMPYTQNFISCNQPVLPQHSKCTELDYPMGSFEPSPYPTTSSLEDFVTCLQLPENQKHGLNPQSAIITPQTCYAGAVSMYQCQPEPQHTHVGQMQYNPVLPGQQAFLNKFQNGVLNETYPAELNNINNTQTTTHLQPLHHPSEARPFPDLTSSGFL
Sequence of Retinoic acid receptor alpha (Homo sapiens) (P10276 whole entry, looked up): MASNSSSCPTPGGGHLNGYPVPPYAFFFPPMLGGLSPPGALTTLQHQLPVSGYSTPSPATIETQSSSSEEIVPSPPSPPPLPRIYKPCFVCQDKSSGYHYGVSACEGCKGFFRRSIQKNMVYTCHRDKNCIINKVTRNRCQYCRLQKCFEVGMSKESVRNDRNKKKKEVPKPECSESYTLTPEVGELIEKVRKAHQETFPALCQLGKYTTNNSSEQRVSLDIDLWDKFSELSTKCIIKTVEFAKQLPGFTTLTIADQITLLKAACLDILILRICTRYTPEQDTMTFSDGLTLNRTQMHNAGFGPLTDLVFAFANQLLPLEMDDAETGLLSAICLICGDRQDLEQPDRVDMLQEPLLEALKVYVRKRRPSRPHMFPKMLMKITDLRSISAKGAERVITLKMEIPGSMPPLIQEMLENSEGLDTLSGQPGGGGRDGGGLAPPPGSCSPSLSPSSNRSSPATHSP

Row | Structure (SMILES) | outcome [1] | outcome [2] | outcome [3] | outcome [4] | outcome [5] | outcome [6] | outcome [7] | outcome [8] | outcome [9] | outcome [10] | AC50 [3] | AC50 [5] | AC50 [6] | AC50 [7] | AC50 [1] | AC50 [2] | AC50 [4] | AC50 [8]
1 | CC(C)c1cccc(C(C)C)c1NC(=O)NS(=O)(=O)c1cc(C(C)(C)O)co1 | inactive | inactive | inactive | inactive | inactive | inactive | inactive | inactive | inactive |  |  |  |  |  |  |  |  | 
2 | CC(=O)O | inactive | inactive | inactive | inactive | inactive | inactive | inactive |  | inactive | inactive |  |  |  |  |  |  |  | 
3 | Nc1nc(Cl)nc2c1ncn2[C@H]1C[C@H](O)[C@@H](CO)O1 | inactive | inactive |  | inactive | inactive | inactive | inactive |  | inactive | inactive | 23.7 µM (active) |  |  |  |  |  |  | 
4 | Oc1ccc(O)cc1 | inactive | inactive | inactive | inactive |  |  |  | inactive | inactive |  |  | 48.3 µM (active) | 28.8 µM (active) | 200 µM (active) |  |  |  | 
5 | Oc1ccccc1O | inactive | inactive |  | inactive |  | inactive | inactive | inactive | inactive |  | 25 µM (active) | 13.3 µM (active) |  |  |  |  |  | 
6 | O=C1CCCCC1 | inactive | inactive | inactive | inactive | inactive | inactive | inactive |  | inactive | inactive |  |  |  |  |  |  |  | 
7 | COC(=O)CCCC(=O)OC | inactive | inactive | inactive | inactive | inactive | inactive | inactive | inactive | inactive |  |  |  |  |  |  |  |  | 
8 | Cc1cc(Cc2ccc(N)c(C)c2)ccc1N | inactive | inactive | inactive | inactive | inactive | inactive | inactive | inactive | inactive |  |  |  |  |  |  |  |  | 
9 | Cn1cnc2c1c(=O)[nH]c(=O)n2C | inactive | inactive | inactive | inactive | inactive | inactive | inactive | inactive | inactive |  |  |  |  |  |  |  |  | 
10 | CC(=O)[C@@]1(O)CC[C@H]2[C@@H]3CCC4=CC(=O)CC[C@]4(C)[C@H]3CC[C@@]21C | inactive | inactive | inactive | inactive | inactive | inactive | inactive | inactive | inactive |  |  |  |  |  |  |  |  | 
11 | O=C1OC(c2ccc(O)cc2)(c2ccc(O)cc2)c2ccccc21 |  |  |  |  |  |  | inactive |  | inactive |  | 177 µM (active) | 169 µM (active) | 48.1 µM (active) |  | 27.2 µM (active) | 184 µM (active) | 54.9 µM (active) | 4.2 µM (active)
